Shown are actives, neighbours in structure and some others; about 3.8% of the full set was active somewhere.
ATXN2 expr inh: reduces ATXN2 reporter expression in HEK-293 cells | Potency, µM (top dose mostly 57 µM), for the others: at the highest dose activity change, negative = inhibition, hits mostly inhibitors | AID 1745845 | 0.72% of 360,000 active | HEK-293 ATXN2-luciferase reporter, luminescence, 24 h; further: on the % scale 0 is the no-effect control and ±100 the full control effect; nearly all actives have a fitted effect of over 55% in size
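qHTS (up to 57 uM final) was run with 24 h compound exposure of reporter cells at 37 °C. Each well was multiplexed: SteadyGlo luminescence measured ATXN2-luciferase expression after a fluorogenic Gly-Phe-AFC viability readout (25 uM final).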
TGFb SMAD3 inh: blocks TGF-b signaling | HepG2 CAGA-GFP TGF-b/SMAD3 reporter, GFP fluorescence, 18 h; TGF-beta stimulated, 500 pg/mL final | Potency, µM (highest dose often 46.1 µM), for the others: at the top dose activity, negative = inhibition, actives largely listed as inhibitors | 1.2% of 410,000 active; further: on the % scale 0 is the no-effect control and ±100 the full control effect; nearly all actives have a fitted effect of over 65% in size
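Read-out: total well GFP (ex488/em500-530) summed from mean per-cell fluorescence. Cells: HEPG2 CAGA-GFP, 1% FBS DMEM, 18 h at 37 degrees C with 500 pg/mL final TGF-beta. Unstimulated wells served as the full-inhibition control; stimulated DMSO wells = 0%.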
S2 tox: cell viability loss in ATXN counter-screen; S2 cells (HEK-293 line with an ATXN2-luciferase reporter) viability, CellTiter-Fluor protease fluorescence, 24 h; Potency, µM (highest dose often 56.7 µM), usual class: cytotoxic; 0.49% of 400,000 active; AID 651635; further: nearly all actives have a fitted effect of over 40% in size
HepG2 tox-1: counter-screen for TGF-b inhibitors: cytotoxicity in HepG2 cells | Potency, µM (top dose mostly 46.1 µM), for the others: top-dose activity change, negative = cytotoxicity, most hits filed as cytotoxic | 0.76% of 410,000 active | HepG2 CAGA-GFP viability, ATP luminescence, 18 h | AID 588856
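HepG2 CAGA-GFP cells (1000/well, DMEM with 1% FBS) received compound, then TGF-beta at 500 pg/mL final, and were incubated 18 hours at 37 degrees C. Viability was read by CellTiter-Glo luminescence. Media-only wells were set as complete cell-killing and DMSO as no toxicity.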
HT1080 IDH1KD tx: kills HT-1080 cells with IDH1 knockdown; 2% of 360,000 active; Potency, µM (top dose mostly 46.1 µM), without a hit: top-dose activity, negative = toxicity, actives largely listed as cytotoxic; HT-1080 IDH1 knockdown viability, ATP luminescence, 48 h; AID 686971;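 further: 0% = DMSO wells and -100% = cell-free medium wells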
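% activity derives from luminescence (CellTiter-Glo), normalised to DMSO and no-cell wells. HT-1080-IDH1KD cells, 750/well, had 48 h compound exposure at 37 °C.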
HT1080-NT tox: kills 2HG-producing HT-1080-NT fibrosarcoma cells | Potency, µM (series often up to 46.1 µM), without a hit: top-dose activity, negative = less viability, most hits filed as cytotoxic | HT-1080-NT fibrosarcoma viability, CellTiter-Glo ATP luminescence, 48 h | 1.6% of 360,000 active;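 further: NT is the 2HG producing partner of a matched IDH1 knockdown line; 0% = DMSO-treated cells and -100% = media-only wells without cells; nearly all actives have a fitted effect of over 55% in size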
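HT-1080-NT; 750 cells/well; 5% FBS RPMI; 48 h compound, 37 degrees C; CellTiter-Glo luminescence; curve fitting and curve-class assignment.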
TGFb confirm: confirmation of TGF-b signaling inhibitors in HepG2 reporter cells | 63% of 1,600 active | HepG2 CAGA-GFP TGF-b reporter, GFP fluorescence, 18 h; cells stimulated with TGF-beta, 500 pg/mL | shares compounds with TGFb SMAD3 inh | AID 720534 | Potency, µM (top dose mostly 46.1 µM), for the others: at the top dose activity, negative = inhibition, most hits filed as inhibitors; further: on the % scale 0 is the no-effect control and ±100 the full control effect; nearly all actives have a fitted effect of over 65% in size
HepG2 tox-2: toxic to HepG2 cells in TGF-b counterscreen. shares compounds with TGFb SMAD3 inh. HepG2 CAGA-GFP viability, ATP luminescence, 18 h; cells stimulated with TGF-beta, 500 pg/mL. Potency, µM (highest dose often 46.1 µM), inactives show top-dose activity, negative = cytotoxicity, hits mostly inhibitors. 27% of 1,600 active. AID 720535; further: on the % scale 0 is the no-effect control and ±100 the full control effect; nearly all actives have a fitted effect of over 70% in size
CCL64 TGFb inh: TGF-b inhibition, CCL64 orthogonal assay | shares compounds with TGFb SMAD3 inh | CCL64 CAGA-GFP reporter, TGF-b stimulated, GFP fluorescence, 18 h | Potency, µM (doses to about 46.1 µM), for inactives: top-dose activity, negative = inhibition, most hits filed as inhibitors | 41% of 1,600 active | AID 720536; further: nearly all actives have a fitted effect of over 65% in size
TGFb COP inh: validation of TGF-b inhibitors in HepG2 COP promoter reporter | 3% of 1,600 active | shares compounds with TGFb SMAD3 inh | HepG2 COP-GFP TGF-b reporter, GFP fluorescence, 18 h; cells stimulated by added recombinant TGF-beta | Potency, µM (titrated, usually from 46.1 µM), without a hit: at the top dose activity, negative = inhibition, most hits filed as inhibitors | AID 720537; further: nearly all actives have a fitted effect of over 70% in size
* marks the source's active call; other numbers are inactive results. The call rests on the fitted dose curve; in most records, active means well fitted curve in the direction sought with a large enough effect; inconclusive means small, poorly fitted or top-dose-only effect, or another doubt; inactive means no such curve, though single readings can be large; an effect the other way counts as inactive or inconclusive. Potency means the concentration at half of the fitted maximal effect.

How did N#C/C(=C\c1ccc([N+](=O)[O-])o1)C(=O)Nc1ccc(F)cc1 do in these assays?
ATXN2 expr inh: inconclusive; TGFb SMAD3 inh: -20%; S2 tox: inactive; HepG2 tox-1: -6%; HT1080 IDH1KD tx: inconclusive; HT1080-NT tox: inconclusive

Results for CC(C)c1ccc(C2N=C(N)Nc3nc4ccccc4n32)cc1 (stereo not given) ?
ATXN2 expr inh: 12%; TGFb SMAD3 inh: inconclusive; S2 tox: inactive; HepG2 tox-1: -27%

What do the screens show for `O=C(CCNc1cccc(F)c1)c1cccc([N+](=O)[O-])c1`?
ATXN2 expr inh: -12%; TGFb SMAD3 inh: 13µM*; S2 tox: inactive; HepG2 tox-1: 10%; HT1080 IDH1KD tx: inconclusive; HT1080-NT tox: inconclusive; TGFb confirm: 10µM*; HepG2 tox-2: inconclusive; CCL64 TGFb inh: inconclusive; TGFb COP inh: 3%

Results for CC1(C(=O)NCc2cccc3ccccc23)CCN1C(=O)C1(c2ccccc2)CCCC1 (stereo not given) ?
ATXN2 expr inh: -18%; TGFb SMAD3 inh: 13µM*; S2 tox: inactive; HepG2 tox-1: -6%; HT1080 IDH1KD tx: inconclusive; HT1080-NT tox: inconclusive; TGFb confirm: 13µM*; HepG2 tox-2: inconclusive; CCL64 TGFb inh: inconclusive; TGFb COP inh: 45%

How did COc1ccc(NCc2cccn2-c2nnc(N3CCCCC3)s2)cc1OC do in these assays?
ATXN2 expr inh: 5%; TGFb SMAD3 inh: -4%; S2 tox: inactive; HepG2 tox-1: -22%

How did CCCC1C(=O)Nc2ccccc2N1C(=O)c1cccc(C)c1 (stereo not given) do in these assays?
ATXN2 expr inh: -11%; TGFb SMAD3 inh: 0%; S2 tox: inactive; HepG2 tox-1: -10%; HT1080 IDH1KD tx: -5%; HT1080-NT tox: -3%

Results for CN(C)c1ccc(C(=O)NCCCCCCC(=O)NO)cc1 ?
ATXN2 expr inh: 171%

Results for CCN(CC)C(=O)c1ccc2nc3ccccc3nc2c1 ?
ATXN2 expr inh: 19%; TGFb SMAD3 inh: 10µM*; S2 tox: inactive; HepG2 tox-1: -88%; HT1080 IDH1KD tx: -22%; HT1080-NT tox: -11%; TGFb confirm: inconclusive; HepG2 tox-2: 12µM*; CCL64 TGFb inh: 2%; TGFb COP inh: 23%

How did O=C(C#Cc1ccccc1)Nc1cccc(F)c1 do in these assays?
ATXN2 expr inh: inconclusive; TGFb SMAD3 inh: 4µM*; S2 tox: inconclusive; HepG2 tox-1: -5%; HT1080 IDH1KD tx: 3.7µM*; HT1080-NT tox: inconclusive; TGFb confirm: 2.1µM*; HepG2 tox-2: 6.5µM*; CCL64 TGFb inh: 5.8µM*; TGFb COP inh: -2%

How did c1ccc(N2CCN(c3ncnc4scc(-c5cccs5)c34)CC2)cc1 do in these assays?
ATXN2 expr inh: -29%; TGFb SMAD3 inh: -12%; S2 tox: inactive; HepG2 tox-1: -6%; HT1080 IDH1KD tx: 9%; HT1080-NT tox: 0%

Results for COc1ccc(-c2ccc(C(=O)Nc3cccc(NS(C)(=O)=O)c3)c3occc23)c(C)c1 ?
ATXN2 expr inh: inconclusive; TGFb SMAD3 inh: 16µM*; S2 tox: inconclusive; HepG2 tox-1: -21%; HT1080 IDH1KD tx: inconclusive; HT1080-NT tox: inconclusive; TGFb confirm: 10µM*; HepG2 tox-2: inconclusive; CCL64 TGFb inh: 23µM*; TGFb COP inh: 35%

How did Cn1c(=O)oc2cc(S(=O)(=O)N3CCCC(C(=O)NC4CCCc5ccccc54)C3)ccc21 (stereo not given) do in these assays?
ATXN2 expr inh: inconclusive; TGFb SMAD3 inh: 0.56µM*; S2 tox: inconclusive; HepG2 tox-1: -35%; HT1080 IDH1KD tx: 2%; HT1080-NT tox: -1%; TGFb confirm: inconclusive; HepG2 tox-2: inconclusive; CCL64 TGFb inh: -1%; TGFb COP inh: 71%

What do the screens show for `N#Cc1sc2nccc(Nc3ccccc3)c2c1N`?
ATXN2 expr inh: -6%; TGFb SMAD3 inh: 4.5µM*; S2 tox: inconclusive; HepG2 tox-1: -19%; HT1080 IDH1KD tx: -23%; HT1080-NT tox: -24%; TGFb confirm: 8.2µM*; HepG2 tox-2: 10%; CCL64 TGFb inh: 10%; TGFb COP inh: -3%

Results for CCc1ccc(NC(=O)CSc2nc3n[nH]c(C)c3c(=N)n2-c2ccc(C)cc2)cc1 ?
TGFb SMAD3 inh: 0%; HepG2 tox-1: -50%

Screening data as filed in PubChem BioAssay.
